# Compound activity: PubChem BioAssay, several laboratories
# MLLE-PAM2 inh: blocks PAM2 peptide binding to the PABP1 MLLE domain. P11940. GST-MLLE / FITC-PAM2 fluorescence polarization. inhibition, % at 20 µM. 360,000 tested, 0.36% active; in the data active = inhibition above about 35%, passing the limit was not always enough;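 note: plate controls were DMSO wells with GST-MLLE for no effect and wells lacking GST-MLLE protein for full effect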
# PABP polyA inh: blocks human PABP binding to poly(A) RNA; fluorescence polarization; calls only at 35 µM; 290,000 tested, 1% active; AID 2014;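 note: calls also rest on retests at 20 µM and on dose response follow-up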
# eIF4H inh: inhibitors of RNA binding by human eIF4H. inhibition, % at 35 µM. 290,000 tested, 0.94% active. AID 2012. Q15056. eIF4H fluorescence polarization binding assay;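 note: calls also rest on retests at 20 µM and on dose response follow-up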
# EBV gp42 inh: inhibitors of Epstein-Barr virus glycoprotein 42; 220,000 tested, 0.42% active; Fluorescence polarization binding assay, mP read-out; inhibition, % (tested at 21.74 µM); in the data active = inhibition above about 50%
# MEX-5 binding: C. elegans MEX-5 TCR-2 RNA binding activity; Q9XUB2; 300,000 tested, 0.38% active; AID 1832; activity score (negative = inhibition of binding), % at 10 µM; MEX-5/FITC-TCR2 RNA binding, fluorescence polarization; active compounds read low;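 active = inhibition past about -25% in most replicates, and total fluorescence under double the plate's negative control median, limit read from the data; inconclusive = replicates evenly split on the limit, or fluorescence at least double controls; inactive = too little inhibition in most replicates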;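 note: 0% = DMSO and -100% = 5 µM competing unlabeled TCR2 RNA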
# Target sequence (Q9XUB2 whole entry, looked up): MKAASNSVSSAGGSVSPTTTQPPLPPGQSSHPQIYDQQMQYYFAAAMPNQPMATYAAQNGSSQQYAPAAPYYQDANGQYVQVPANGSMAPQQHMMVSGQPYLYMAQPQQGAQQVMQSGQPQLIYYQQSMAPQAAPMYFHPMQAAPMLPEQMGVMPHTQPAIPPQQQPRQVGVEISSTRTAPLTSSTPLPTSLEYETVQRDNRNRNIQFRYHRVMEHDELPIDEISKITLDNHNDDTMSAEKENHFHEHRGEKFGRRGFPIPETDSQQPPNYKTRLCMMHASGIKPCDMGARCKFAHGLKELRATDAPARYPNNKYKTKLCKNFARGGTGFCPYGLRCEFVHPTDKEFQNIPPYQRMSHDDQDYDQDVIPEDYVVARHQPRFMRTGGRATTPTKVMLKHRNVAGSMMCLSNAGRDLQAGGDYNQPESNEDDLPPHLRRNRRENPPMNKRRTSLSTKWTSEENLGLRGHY
# The depositor's hits bear a star; i = inactive; ? = inconclusive; / = no result shown; + = active, no number. A selection: hits, their analogues and other compounds. The true share with any hit is near 1.8%. Unless noted, the rule behind the calls is not given here.
SMILES,MLLE-PAM2 inh,PABP polyA inh,eIF4H inh,EBV gp42 inh,MEX-5 binding
CCOC(=O)C1(C)CCN1C(=O)c1cncc(Br)c1 (stereo not drawn),12,/,/,/,/
CCC1OC2(C)OC(=N)C1(C#N)C(C#N)(C#N)C2c1ccccc1 (stereo not drawn),23,i,?,-14,-9
CCOC(=O)c1c(-c2ccc(C)o2)csc1NC(=S)NC(=O)c1cccs1,36,i,7,-15,-34*
O=C(Cn1ncc(Cl)c(Cl)c1=O)Nc1ccc2c(c1)OCO2,-14,/,/,/,/
COc1cc(/C=C2/C(=O)NN(c3ccc(C)c(Cl)c3)C2=O)cc([N+](=O)[O-])c1O,-55,i,-3,/,-11
CC(=O)Nc1nc(C)c(-c2csc(Nc3cccc(C(C)=O)c3)n2)s1,5,i,-2,/,2
O=C(CN1CCN(c2ccccc2)CC1)NC(=O)NCc1ccco1,13,i,-8,-10,-1
CC1(C(=O)NS(=O)(=O)c2ccccc2Cl)CCN1C(=O)CCC1CCCC1 (stereo not drawn),-4,/,/,/,/
CCc1nc2c(OCCOc3ccc(F)cc3)cccn2c1N(C)C(=O)c1ccc(OC)cc1,6,/,/,/,/
CCN(CC)C(=S)Nc1ccc(OC)cc1,-31,+,+,-20,0
CN(C)/N=C/C=C1\CC/C(=C\c2ccc(Br)cc2)C1=O,-55,+,67*,-4,1
CC1CC(C)CN(C(CCc2ccccc2)C(=O)NC2CCCCC2)C1 (stereo not drawn),2,/,/,/,/
NS(=O)(=O)c1ccc(CCNC(=O)CCS(=O)(=O)c2ccc(Br)cc2)cc1,3,i,90*,/,1
CN(C)c1ccc(CC(=O)N2CCCCC2c2cc(C(=O)Nc3ccccc3)no2)cc1 (stereo not drawn),5,/,/,/,/
C[C@H]1CN([C@@H](C)CO)C(=O)c2cc(Br)cnc2O[C@H]1CN(C)S(=O)(=O)c1ccccc1F,11,/,/,/,/
c1cnc2c(-c3ccc4nccn4c3)cccc2c1,-23,/,/,/,/
COc1cc2cc3c(N)c(C(=O)Nc4sc(C)c(C)c4C#N)sc3nc2cc1OC,-33,+,89*,4,-2
CN(C(=O)CN1C(=O)/C(=C/c2ccccc2Cl)SC1=S)C1CCS(=O)(=O)C1 (stereo not drawn),41*,i,-4,/,-3
O=C1SC(SCc2ccccc2Cl)=N/C1=C\c1ccc(C(=O)O)cc1,21,i,12,-2,-41*
Cc1ccc2c3c(cccc13)-c1ccccc1C2=O,48*,+,90*,62*,-10
CCOC(=O)CN1C(=O)N[C@@H](c2cccs2)C(C(=O)OC)=C1C,4,/,/,/,0
Cc1cc(CN(Nc2ccccc2)c2ccccc2)cc(C)n1,18,/,/,/,/
COc1ccc(CCNc2nc(-c3ccc(NC(C)=O)cc3)cs2)cc1OC,2,i,-4,11,-3
Nc1cccc(C(=O)N/N=C/c2ccsc2)c1,10,+,84*,12,3
COc1ccc(-c2ccc(/C=C3\C(=O)N(c4ccccc4)N=C3c3ccccc3)o2)c([N+](=O)[O-])c1,18,i,4,-4,1
SMILES,MLLE-PAM2 inh,PABP polyA inh,eIF4H inh,EBV gp42 inh,MEX-5 binding
COCCn1c(=O)[nH]c2cc(C(=O)NCCc3ccc(OC)c(OC)c3)ccc2c1=O,4,i,-4,50*,1
O=C(/C=C/c1ccco1)Nc1nc(-c2ccccc2)cs1,-6,i,53,-14,0
O=[N+]([O-])c1ccc(CSc2nc3ccccc3[nH]2)cc1,-74,+,-5,-6,1
O=C1CSC(=S)N1/N=C/c1cc(Br)ccc1O,/,i,14,/,-5
N#Cc1c(-c2cccnc2)cc(-c2ccccc2)nc1N,-9,i,1,5,1
O=C(O)c1ccc(NCc2cccc(Br)c2)cc1,-1,+,+,3,-3
CCN(CC)c1cccc(OCC(=O)N(C)CCC#N)c1,-34,+,60*,1,1
NC(=O)CSc1nc2scc(-c3ccco3)c2c(=O)n1-c1ccccc1,-16,+,67*,-4,0
O=C(O)c1ccc(Nc2cc(Cl)c3nonc3c2[N+](=O)[O-])cc1,39*,i,1,-20,-12
Cc1cc2cc(CNC(=O)c3ccco3)ccc2n1C,37,+,53*,-5,0
Nc1cc2c3c(cccc3c1)C(=O)N(CCN1CCCC1)C2=O,74,+,114*,95*,-28*
CCNC(=S)NNC(=O)c1csc(C)c1,-27,i,5,-22,7
NS(=O)(=O)c1ccc(CNC(=O)/C=C/c2ccco2)cc1,-3,i,79*,11,-4
CC(=O)OC[C@@H]1CN(Cc2ccccc2)C[C@H](n2cnc3c(N4CCN(c5ccccc5)CC4)ncnc32)O1,9,/,/,/,/
Cc1cc2ccccc2n1CCNC(=O)C1CCCC1,24,+,?,-6,/
CCOC(=O)c1ccc(NC(=O)CSc2nc(C)cc(=O)[nH]2)cc1,-7,+,81*,24,2
O=C(CNc1ccc2ccccc2c1)N/N=C/c1ccc(OC(=O)/C=C/c2ccco2)cc1,-32,+,71*,-4,1
O=C(Cc1ccccc1F)Nc1cc(S(=O)(=O)N2CCCCC2)ccc1N1CCOCC1,15,/,/,/,/
O=C1Nc2ccccc2SC1=Cc1ccccc1,32,/,/,/,/
CC1(C(=O)Nc2cccc(Oc3ccccc3)c2)Cc2c(-c3ccc4c(c3)OCO4)ccnc2O1 (stereo not drawn),-7,/,/,/,/
Oc1cccc2cnccc12,-11,i,3,-4,3
O=C(CSc1ccsc1[N+](=O)[O-])Nc1cc(F)ccc1F,-7,i,94,91*,-2
O=C(COc1ccc(-n2cnnn2)cc1)Nc1cccc(Cl)c1Cl,-8,i,65*,/,0
Cc1c(CC(=O)NCCCC(=O)O)c(=O)oc2cc3occ(-c4ccccc4)c3cc12,3,i,-3,/,0
O=C(CN1CCN(c2ccccc2O)CC1)Nc1ccc2c(c1)CCC2,-7,+,2.2*,9,1
CCCCCOc1ccc(C(=O)NCCC(=O)NCCCC(=O)OCC)cc1,-2,i,12,-22,1
CC(=O)N(CCc1ccccc1)c1ccc2c(c1)C1CC2CCN1C(=O)OCc1ccccc1 (stereo not drawn),-28,/,/,/,/
COc1cccc(C(NC(C)=O)c2nc(-c3cccc(O)c3)cs2)c1 (stereo not drawn),-1,/,/,/,/
